Bioassay records as filed in PubChem BioAssay.
A selection: hits, their analogues and other compounds. The true share with any hit is near 4.7%.
EBI2 block – EBI2 (human) antagonism; EBI2 beta-arrestin recruitment, luminescence, 7a,25-OHC stimulated; inhibition, % at 5 µM; 360,000 tested, 0.81% active; AID 651636; in the data active = inhibition above about 38%;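 note: enzyme fragment complementation signal reports receptor beta-arrestin coupling in cells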
Target sequence (P32249 whole entry, looked up, the tested form may be a part): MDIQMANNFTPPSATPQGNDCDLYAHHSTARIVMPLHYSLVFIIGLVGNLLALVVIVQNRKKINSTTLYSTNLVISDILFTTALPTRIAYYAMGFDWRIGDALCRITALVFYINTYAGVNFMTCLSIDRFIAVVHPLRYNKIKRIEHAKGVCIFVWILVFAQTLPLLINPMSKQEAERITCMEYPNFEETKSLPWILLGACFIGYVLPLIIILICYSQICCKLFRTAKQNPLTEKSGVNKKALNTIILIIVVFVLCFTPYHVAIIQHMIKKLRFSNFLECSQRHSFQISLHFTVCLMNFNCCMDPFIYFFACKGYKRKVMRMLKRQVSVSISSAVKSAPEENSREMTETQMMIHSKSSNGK
TIM10 inh – growth inhibitors of TIM10 yeast strain; S. cerevisiae TIM10 strain growth, BacTiter-Glo luminescence, 24 h; inhibition, % at 10 µM; 330,000 tested, 1.4% active; AID 463195;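 active = inhibition of 40% or more at the single tested concentration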;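 note: wild-type TIM10 isogenic control strain grown at permissive 25 °C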
tim23-1 inh – inhibits growth of tim23-1 mutant yeast; inhibition, % at 20 µM; AID 463212; S. cerevisiae tim23-1 growth, BacTiter-Glo luminescence, 24 h; 330,000 tested, 1.3% active;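 active = growth inhibition of the mutant yeast at or above 50%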;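 note: temperature-sensitive mutant grown at 25 °C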
PfHsp90 set2 – inhibits growth of yeast expressing Plasmodium falciparum Hsp90; inhibition, % at 9.4 µM; 310,000 tested, 0.32% active; S. cerevisiae expressing PfHsp90, BacTiter-Glo ATP, 48 h; yeast lacking PDR1 and PDR3 efflux regulators; AID 504621;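 active = every replicate shows inhibition above about 80%, whatever the replicate mean, limit read from the data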
tim10-1 inh – tim10-1 yeast growth inhibition; inhibition, % at 20 µM; AID 463190; S. cerevisiae tim10-1 ts strain growth, BacTiter-Glo, 24 h; 330,000 tested, 2.2% active;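 active = inhibition of at least 40%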;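 note: mutant grown at 25 °C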
SKKanGAS inh – inhibitors of SKKanGAS S. pyogenes growth in kanamycin (SK-promoter or general growth effect); BacTiter-Glo, 6 h; inhibition, % at 7.5 µM; 300,000 tested, 1.3% active; AID 1662;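 active = mean replicate score, as percent of positive control median, at least 50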;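 note: strain carries kanamycin resistance gene driven by streptokinase promoter and grows in 40 µg/ml kanamycin; loss of luminescence reflects streptokinase promoter inhibition or plain growth inhibition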
EBI2 antag conf – EBI2 (human) antagonism, single concentration confirmation | EBI2 beta-arrestin luminescence, 7a,25-OHC antagonism | 2,400 tested, 29% active | shares compounds with EBI2 block | inhibition, % at 5 µM;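 active = inhibition of at least 50%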
EBI2 agonist – EBI2 agonism counter-screen; shares compounds with EBI2 block; EBI2-expressing cells, agonist mode, luminescence, 60 min; 0% vehicle, 100% 7α,25-dihydroxycholesterol control; activation, % at 5 µM; 2,400 tested, under 10 active; AID 652000;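 active = activation of at least 50%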
bGal cs – counter-screen for EBI2 antagonists: E. coli beta-galactosidase inhibition | shares compounds with EBI2 block | purified beta-galactosidase, luminescent Galacton Star, 15 min | inhibition, % at 5 µM | 2,400 tested, 1% active | AID 652176;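 active = replicate-average signal at least 3 plate SD below neutral wells, shown as high inhibition, flagging enzyme-inhibiting false positives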;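 note: higher means stronger loss of beta-gal luminescence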
Each line names hits and unclear results; the compound was inactive in the other large screens (follow-up assays come after a bar, where shown).

COCCNC(=O)CN(Cc1ccc(F)cc1)C(=O)CCC(=O)Nc1nccs1	none
CCOC(=O)c1[nH]c(C)c(C(=O)OCCN2C(=O)c3ccccc3C2=O)c1C	none (no result: PfHsp90 set2)
COc1ccccc1N(C)S(=O)(=O)c1ccc(Cl)c(C(=O)Nc2ccccc2N2CCOCC2)c1	none (no result: TIM10 inh, tim23-1 inh, PfHsp90 set2, tim10-1 inh, SKKanGAS inh)
CCOc1cc(/C=C2\N=C(C)OC2=O)cc(Cl)c1OCC(=O)OC	none
COC(=O)c1cccc(NC(=O)c2cccnc2C(=O)O)c1C	none
O=C(c1ccc2ccccc2c1)N1CCN(c2ccc(C(F)(F)F)cn2)CC1	EBI2 block 85 | EBI2 antag conf 71 | EBI2 agonist inactive | bGal cs inactive
COc1cc(C(=O)N2CCN(C(=O)COc3ccc4ccccc4c3)CC2)cc(OC)c1OC	EBI2 block 71 | EBI2 antag conf 50 | EBI2 agonist inactive | bGal cs inactive
CCN(CC)CCN1C(=O)C(O)=C(C(=O)c2cc3cccc(OC)c3o2)C1c1ccc(F)cc1 (stereo not drawn)	none
CN1C(=O)/C(=N\OC(=O)c2cccc3ccccc23)c2ccccc21	none
O=C(NCc1ccc(Cl)cc1)C1CCC(CNS(=O)(=O)c2ccccc2)CC1 (stereo not drawn)	EBI2 block 59.3 | EBI2 antag conf inactive | EBI2 agonist inactive | bGal cs inactive
O=C(Cc1ccc(Cl)cc1)Nc1ncc([N+](=O)[O-])s1	none (no result: TIM10 inh, tim23-1 inh, tim10-1 inh)
COc1ccc(N2CCN(C(=O)c3csc4ccccc34)CC2)cc1	EBI2 block 53 (no result: PfHsp90 set2) | EBI2 antag conf inactive | EBI2 agonist inactive | bGal cs inactive
CC(C)Cn1c(N2CCN(CC(=O)Nc3ccc(Cl)cc3)CC2)nc2ccccc21	EBI2 block 74.3 | EBI2 antag conf inactive | EBI2 agonist inactive | bGal cs inactive
O=C(COc1ccccc1Cl)Nc1nnc(S(=O)(=O)N2CCCCCC2)s1	none
COc1ccc(CN(C)C[C@H]2OCCCC[C@@H](C)Oc3ccc(NS(C)(=O)=O)cc3C(=O)N([C@H](C)CO)C[C@@H]2C)cc1	none (no result: TIM10 inh, tim23-1 inh, PfHsp90 set2, tim10-1 inh, SKKanGAS inh)
O=C(NNC(=O)C1CCCC1)c1cc([N+](=O)[O-])cc([N+](=O)[O-])c1	none (no result: SKKanGAS inh)
O=C(Nc1cccc(Cl)c1)N1CCN(C/C=C/c2ccccc2)CC1	EBI2 block 54.7 (no result: PfHsp90 set2) | EBI2 antag conf inactive | EBI2 agonist inactive | bGal cs inactive
c1ccc(CSc2nc3ccccc3[nH]2)cc1	none
COc1ccc(S(=O)(=O)N2CCC(C(=O)NCc3ccc(C)cc3)CC2)cc1	EBI2 block 66.0 | EBI2 antag conf 55.2 | EBI2 agonist inactive | bGal cs inactive
COC(=O)c1ccc(Oc2ccc(S(=O)(=O)N3CCCCC3)cc2N)cc1	EBI2 block 35.5 | EBI2 antag conf inactive | EBI2 agonist inactive | bGal cs inactive
O=C(CN1C(=O)C2CC=CCC2C1=O)Nc1cc(C(F)(F)F)ccc1N1CCCC1 (stereo not drawn)	EBI2 block 46.3 | EBI2 antag conf inactive | EBI2 agonist inactive | bGal cs inactive
O=C(CCc1ccccc1)Nc1ccc2ccccc2n1	EBI2 block 72 | EBI2 antag conf inactive | EBI2 agonist inactive | bGal cs inactive
COc1ccc(CCNC(=O)CCCN2C(=O)C(c3ccccc3)Oc3cccnc32)cc1OC (stereo not drawn)	none
COc1cc(SC)ccc1C(=O)N1CCN(S(=O)(=O)/C=C/c2ccccc2)CC1	EBI2 block 65.0 (no result: SKKanGAS inh) | EBI2 antag conf inactive | EBI2 agonist inactive | bGal cs inactive
CC(C)(C)c1ccc(C(=O)NCc2ccc(Cl)cc2)cc1	EBI2 block 53.4 | EBI2 antag conf inactive | EBI2 agonist inactive | bGal cs inactive
O=C(CCl)N1c2ccccc2OCC1c1ccccc1 (stereo not drawn)	none
